TrxR1 substrate = substrates of rat thioredoxin reductase 1; Potency, µM (highest dose often 114 µM), inactives show at the highest dose activity change, negative = substrate turnover; purified TrxR1 substrate turnover, NADPH consumption readout; 390,000 compounds, 0.01% hits; also: nearly all actives have a fitted effect of over 50% in size
Target sequence (O89049 whole entry, looked up): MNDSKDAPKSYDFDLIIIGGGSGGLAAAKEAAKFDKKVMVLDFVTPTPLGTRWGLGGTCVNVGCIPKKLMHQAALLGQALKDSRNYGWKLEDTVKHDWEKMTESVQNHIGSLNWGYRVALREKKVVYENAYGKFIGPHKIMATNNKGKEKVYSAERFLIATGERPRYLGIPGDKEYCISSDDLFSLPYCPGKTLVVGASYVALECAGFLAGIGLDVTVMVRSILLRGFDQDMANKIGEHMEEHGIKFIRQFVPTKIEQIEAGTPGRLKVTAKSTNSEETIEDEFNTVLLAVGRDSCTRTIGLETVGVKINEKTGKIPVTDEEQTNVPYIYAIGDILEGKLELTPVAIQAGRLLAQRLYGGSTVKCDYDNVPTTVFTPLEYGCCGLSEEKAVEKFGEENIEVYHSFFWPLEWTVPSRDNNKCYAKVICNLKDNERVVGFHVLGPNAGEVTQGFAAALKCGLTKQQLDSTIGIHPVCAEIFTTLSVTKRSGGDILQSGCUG
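Rat TrxR1, dispensed at 90 nM, was prereduced with 400 uM NADPH (final) for 5 min at ~22 deg C, then incubated with compound 15 min before 400 uM selenite. A first-read NADPH fluorescence drop versus no-compound background flagged substrates.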
mIDH1 inhibitor = human IDH1 R132H inhibition; Potency, µM (top dose mostly 76.6 µM), for inactives: at the top dose activity change, negative = inhibition, actives largely listed as inhibitors; O75874; IDH1-R132H enzyme, NADPH consumption, diaphorase/resazurin fluorescence; 390,000 compounds, 0.093% hits; also: nearly all actives have a fitted effect of over 65% in size
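IDH1-R132H (0.5 ug/mL dispensed) in pH 7.5 Tris buffer was preincubated 30 min with compound, then given a substrate mix of 0.016 mM NADPH and 2 mM alpha-KG for 80 min at room temperature; remaining NADPH was read by diaphorase/resazurin fluorescence.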
rTrxR1 inhibitor = blocks rat thioredoxin reductase 1; recombinant rTrxR1, NADPH fluorescence consumption, selenite substrate; O89049; Potency, µM (series often up to 114 µM), for the others: at the highest dose activity change, negative = inhibition, most hits filed as inhibitors; 390,000 compounds, 1% hits; also: nearly all actives have a fitted effect of over 65% in size
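Rat TrxR1 (90 nM in the dispensed reagent) was pre-reduced with 400 uM NADPH for 5 min at room temperature, then incubated with compound for 15 min. After 400 uM selenite was added, NADPH fluorescence (Ex 340/Em 450 nm) was followed for 8 min.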
GLS inhibitor = glutaminase GLS (human) inhibition; O94925; GLS enzymatic activity, qHTS titration; Potency, µM (titrated, usually from 45.5 µM), for the others: top-dose activity change, negative = inhibition, usual class: inhibitors; 410,000 compounds, 0.21% hits; AID 624170
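Glutamate formation by hKGA was monitored fluorometrically using coupled glutamate oxidase, HRP and Amplex Red. Substrate was added as 1 mM L-glutamine solution; incubation was 30 min at RT after an initial read.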
The depositor's hits bear a star; u = inconclusive; x = no result given; [ ] = remark or other dose. The list is not random: actives were taken first. Their share in the collection is about 1.2%. Calls follow the shape of the dose curve; as a rule, active = well fitted curve in the direction sought with a large enough effect; inconclusive = small, poorly fitted or top-dose-only effect, or another doubt; inactive = no such curve, though single readings can be large; an effect the other way counts as inactive or inconclusive. % is scaled to controls: 0 for no effect and ±100 for the full control effect; potency is read from the fitted curve at half-maximal effect.

SMILES	TrxR1 substrate	mIDH1 inhibitor	rTrxR1 inhibitor	GLS inhibitor
Oc1cccc(/C=N/NC(=S)Nc2cccnc2)c1O	1%[57.1 µM]	4%	-30%[57.1 µM]	10µM*
O=C1CC(N(O)c2ccccc2)C(=O)N1c1ccc(Cl)c(Cl)c1 (stereo not drawn)	-1%	-13%	0%	28%
Cc1cc(/C=C/c2ccnc3ccccc23)ccc1N(C)C	-11%	x	-8%	x
CC(=O)c1ccc(N2CCN(c3ncnc4onc(C)c34)CC2)cc1	-11%	-8%	4%	-7%
O=C1NC(=S)SC1=Cc1ccccc1Cl	-15%	-6%	-32%	24%
O=C1/C(=C\c2ccccc2)CN(C(=O)CCN2CCCCC2)C/C1=C/c1ccccc1	-9%	3%	5µM*	1%
C/C=C1\COC(C(=O)NCc2ccncc2)(C(F)(F)F)C=C1C=C1CCCCC1 (stereo not drawn)	-3%	13%	18µM*	4%
COc1ccc(C(=O)/C=C/C(=O)N(CC(=O)NCCC(C)C)Cc2cccs2)c(O)c1	-5%	3%	2.8µM*	u
CCCC(O)(CCN1CCOCC1)c1ccc(Cl)cc1 (stereo not drawn)	5%	8%	u	-1%
Cc1ccc(S(=O)(=O)N2C[C@H]3C(=O)C[C@@H](c4ccccc4)N(S(=O)(=O)c4ccc(C)cc4)[C@H]3C[C@H]2c2ccccc2F)cc1	x	x	x	5%
Cc1ccccc1C(=O)N1CC/C(=N/OS(=O)(=O)O)c2ccc(Cl)cc21	x	x	x	6%
Cc1cc(C)nc(Sc2ccc([N+](=O)[O-])cc2[N+](=O)[O-])n1	-15%	1%	10µM*	-3%
C1=Cc2ccccc2/C1=C\c1cccc(/C=C2\C=Cc3ccccc32)c1	-1%	x	20µM*	x
Cc1ccc(S(=O)(=O)NNC(=O)c2ccc(C(=O)N(c3ccccc3)c3ccccc3)cc2)cc1	3%	x	2%	x
CCOCCOC(=O)c1ccc(NC(=O)/C=C/c2ccc(OC)c(OC)c2)cc1	-9%	-14%	-22%	-1%
CNCCc1cnc(CCC(c2ccccc2)c2ccccc2)[nH]1	1%[57.1 µM]	x	1%[57.1 µM]	x
CCc1nc(Nc2ccc(O)cc2)c2oc3ccccc3c2n1	-4%	7%	1%	4.5µM*
Cc1cc(Cl)ccc1Nc1nc(NCc2ccco2)nc2nccnc12	1%	x	0%	x
O=C(O)/C=C/C(=O)c1ccc(O)cc1	-6%	-12%	18µM*	8%
O=C1C(=O)c2ccc(-c3ccccc3)cc2-c2ccccc21	10µM*	7%	u	-7%
O=C1C(=Cc2ccco2)C(=O)c2ccccc21	-9%	8%	u	13%
CCN(CCN(C)Cl)/[N+]([O-])=N/Oc1ccc([N+](=O)[O-])cc1[N+](=O)[O-]	-3%	x	10µM*	x
O=C(CN(CCc1ccccc1)C(=O)Cn1nnc(-c2cccs2)n1)NCc1ccco1	-9%	0%	50µM*	-3%
O=C1c2oc3ccccc3c(=O)c2C(c2cccs2)N1CCCN1CCOCC1 (stereo not drawn)	-8%	8%	40µM*	-2%
Cc1ccc(C(=O)/C=C\C(=O)c2ccc(C)cc2)cc1	7%	-1%	5µM*	-9%
SMILES	TrxR1 substrate	mIDH1 inhibitor	rTrxR1 inhibitor	GLS inhibitor
COc1ccc(NC(=O)CSC2=Nc3ccccc3C3=NC(CC(=O)NCc4ccc(F)cc4)C(=O)N23)cc1 (stereo not drawn)	-1%[57.1 µM]	-4%	5%[57.1 µM]	-3%
CN1N/C(=C\c2ccccc2)N=C2C(=O)N(C)C(=O)N=C21	10µM*	x	14µM*	x
O=C1CC(N2CCC(Cc3ccccc3)CC2)C(=O)N1CCc1ccccc1 (stereo not drawn)	1%	5%	32µM*	18%
CC(C)CCNC(=O)c1ccc2c(c1)NC(=O)C(CS(=O)(=O)Cc1ccc(F)cc1)N2 (stereo not drawn)	5%	-8%	11%	13µM*
Cc1ccccc1OCC(=O)Nc1ccc(C(=O)OCc2cc(=O)n3ccsc3n2)cc1	-7%[57.1 µM]	8%	1%[57.1 µM]	-15%
CCCC(=O)NC(=S)Nc1c(C)cc(Br)cc1C	-8%	2%	u	-6%
Clc1ccccc1-c1cnc2sc(NCc3ccc4c(c3)OCO4)nn12	x	x	x	3%
COc1cccc(C(Nc2ccccn2)c2oc(CO)cc(=O)c2O)c1 (stereo not drawn)	-2%	-2%	71µM*	13%
O=C1CCCC[C@@H](O)[C@H](O)C[C@H](c2ccccc2)O1	x	x	x	-12%
COC(=O)c1cc(C(=O)OC)cc(N2C(=O)CC(Sc3nc(C)cc(C)n3)C2=O)c1 (stereo not drawn)	0%	4%	-9%	-5%
Cc1ccc(-c2nc3ccc(C(=O)O)cc3nc2-c2ccc(C)cc2)cc1	478%	u	-26%	-23%
COc1cc(/C=C/[N+](=O)[O-])ccc1OCc1cccc(C(=O)O)c1	-12%	10%	32µM*	18%
CC12C=CC3(CN(Cc4ccccc4)C(=O)C3C1C(=O)NCc1ccco1)O2 (stereo not drawn)	8%	4%	56µM*	3%
CC(C)c1ccc(C2NC(=O)c3c(sc4c3CCN(C)C4)N2)cc1 (stereo not drawn)	41%	-5%	6%	16µM*
COc1ccc(Nc2cnn(-c3nc4ccccc4s3)c(=O)c2Cl)cc1	-2%	2%	3.2µM*	-8%
CC(=O)c1ccc(OC(=O)COc2ccccc2Cl)cc1	2%	10%	18µM*	6%
CC1(C)Cc2c(sc3ncn4c(=S)[nH]nc4c23)CO1	1%[57.1 µM]	-3%	-6%[57.1 µM]	13µM*
Cc1ccc2cc(C(c3nnnn3C3CCCC3)N(Cc3ccco3)Cc3cccs3)c(=O)[nH]c2c1 (stereo not drawn)	2%[57.1 µM]	2%	-19%	2%
O=C1CN(S(=O)(=O)c2cc(Br)ccc2Br)CCN1	1%	5%	13%	0%
COc1ccc(C2/C(=C(\O)c3ccc4c(c3)OCCO4)C(=O)C(=O)N2CCCN(C)C)c(OC)c1 (stereo not drawn)	-8%	3%	10µM*	-1%
Cc1ccc(S(=O)(=O)N/N=C/c2ccc(O)c(O)c2)cc1[N+](=O)[O-]	2%	-10%	11µM*	-5%
Cc1cc(C(=O)CS(=O)(=O)c2ccc(Cl)cc2)cc(C)c1O	-1%	1%	45µM*	10%
COc1ccc(NC(=O)c2cc(-c3ccc(C)o3)nc3ccccc23)cc1OC	8%[57.1 µM]	0%	28µM*	1%
O=C(O)c1ccc(N/N=C/C(Br)=C/c2ccccc2)cc1	-15%	4%	32µM*	9%

Screening data deposited in PubChem by National Center for Advancing Translational Sciences (NCATS).
